Source: PubChem
DRD3 agonist: D3 dopamine receptor (human) agonism | P35462 | D3R DiscoveRx beta-arrestin cells, luminescence, 90 min | max activation, % | 0.58% of 410,000 active | AID 652048; in the data active = max activation above about 30%; also: 0% is about no effect
Target sequence (P35462 whole entry, looked up): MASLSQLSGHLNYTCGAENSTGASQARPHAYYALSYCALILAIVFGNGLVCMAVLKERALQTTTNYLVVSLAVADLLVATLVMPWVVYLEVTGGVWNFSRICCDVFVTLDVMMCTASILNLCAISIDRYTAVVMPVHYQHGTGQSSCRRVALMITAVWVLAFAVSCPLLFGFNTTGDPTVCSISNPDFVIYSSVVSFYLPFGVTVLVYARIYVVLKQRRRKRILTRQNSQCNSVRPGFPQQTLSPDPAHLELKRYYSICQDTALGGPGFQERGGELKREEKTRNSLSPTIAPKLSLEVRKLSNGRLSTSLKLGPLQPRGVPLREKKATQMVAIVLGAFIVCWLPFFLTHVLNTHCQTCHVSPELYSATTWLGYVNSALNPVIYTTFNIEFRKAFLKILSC
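Agonist-mode cell screen: cells plated at 1500/well and incubated overnight at 37 °C, then exposed to library compounds for 90 min at 37 °C. Detection reagent was added for 30–60 min at room temperature, and luminescence was read.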
TDP1 cell CPT: DT40-hTDP1 cell growth loss with CPT. AID 686979. Potency, µM (highest dose often 46.2 µM), for the others: top-dose activity change, negative = growth inhibition, actives largely listed as inhibitors. 12% of 420,000 active. chicken DT40 Tdp1-/-;hTDP1 cells + 20 nM CPT, ATP luminescence, 48 h; also: potency is read from the fitted curve at half-maximal effect; % is scaled to controls: 0 for no effect and ±100 for the full control effect; nearly all actives have a fitted effect of over 55% in size
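Chicken DT40 Tdp1-/- cells complemented with human TDP1, 400 cells/well, exposed to compounds plus 20 nM camptothecin for at least 48 h at 37 C; viability read as ATP content by CellTiter-Glo luminescence.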
DRD3 antagonist: blocks the human D3 dopamine receptor; max response, negative = inhibition, %; D3R cells, DiscoveRx beta-arrestin luminescence, antagonist mode; hits give low values; 2.5% of 360,000 active; P35462; AID 652054; in the data active = max response below about -50%; inconclusive = no clear call, values can overlap the other calls; also: % is scaled to controls: 0 for no effect and ±100 for the full control effect
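Cells expressing the human receptor were seeded at 1500 cells/well, incubated overnight at 37 degrees C in 5% CO2, then exposed to library compounds with dopamine controls for 90 minutes at 37 degrees C before luminescent detection.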
DT40 TDP1 no CPT: qHTS for Inhibitors of human tyrosyl-DNA phosphodiesterase 1 (TDP1): qHTS in cells in absence of CPT. 15% of 420,000 active. Potency, µM (highest dose often 46.2 µM), without a hit: at the top dose activity change, negative = growth inhibition, most hits filed as inhibitors. DT40 Tdp1-/- hTDP1 cells, no CPT, ATP luminescence, 48 h. AID 686978, 2013; also: potency is read from the fitted curve at half-maximal effect; % is scaled to controls: 0 for no effect and ±100 for the full control effect; nearly all actives have a fitted effect of over 55% in size
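DT40 Tdp1-/-;hTDP1 cells, no CPT (DMSO vehicle only), 400 cells/well; compounds pin-transferred; ≥48 hr, 37 °C; CellTiter-Glo 30 min RT dark, luminescence read.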
IL-1B inflam inh: blocks inflammasome-driven IL-1 beta release. activity change, % at 57.5 µM. 4.7% of 360,000 active. THP-1 LPS/ATP IL-1B secretion, AlphaLISA, 16 h; hits give low values; in the data active = activity change below about -50%; inconclusive = mostly about -30% to -49%; also: % is scaled to controls: 0 for no effect and ±100 for the full control effect
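Secreted IL-1B measured by AlphaLISA bead assay after 16 h compound exposure of THP-1 cells; compounds (final up to 57.5 uM) added 1 h before LPS (250 ng/mL) and ATP (1.25 mM) stimulation; lower signal means less secretion.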
ClpP mod: qHTS Assay for Activators of ClpP | purified B. subtilis ClpP, FRET peptide cleavage, 20 min | Potency, µM (titrated, usually from 57.5 µM), for inactives: at the top dose activity change, negative = active | 1.9% of 340,000 active | AID 651965, 2013 | ATP-dependent Clp protease proteolytic subunit (Bacillus subtilis (strain 168)), P80244; active = well fitted falling curve with a large enough effect; inconclusive = small, poorly fitted or top-dose-only effect; inactive = no such curve, though single readings can be large or run the other way; also: potency is read from the fitted curve at half-maximal effect; the source files actives as falling curves though it sought activators and does not explain the sign; nearly all actives have a fitted effect of over 65% in size
Target sequence (P80244 whole entry, looked up): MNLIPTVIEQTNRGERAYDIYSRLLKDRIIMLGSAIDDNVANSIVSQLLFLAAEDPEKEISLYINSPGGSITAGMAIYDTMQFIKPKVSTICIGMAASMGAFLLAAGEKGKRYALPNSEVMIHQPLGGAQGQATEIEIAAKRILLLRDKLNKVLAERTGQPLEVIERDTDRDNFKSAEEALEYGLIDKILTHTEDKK
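Buffer: 100 mM Tris/HCl pH8, 100 mM KCl, 0.05% low protease BSA, 2.5% glycerol, 0.01% Tween-20. ClpP 10 microg/mL final; 20 min RT; delta FRET normalized to ADEP and DMSO controls.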
An asterisk follows results filed as active; u = inconclusive; x = no result shown; ! = repeats disagree. An excerpt weighted towards active compounds, which were near 21% of everything screened. Unless noted, calls follow the shape of the dose curve; as a rule, active = well fitted inhibition curve with a large enough effect; inconclusive = small, poorly fitted or top-dose-only effect; inactive = flat fitted curve, though single readings scatter.

SMILES	DRD3 agonist	TDP1 cell CPT	DRD3 antagonist	DT40 TDP1 no CPT	IL-1B inflam inh	ClpP mod
COc1ccc(NC(=O)NCCn2nnc3cc(S(=O)(=O)N(C)C)ccc32)cc1	3	10%	x	22%	x	0%
CC(NC(=O)c1ccc(CS(C)(=O)=O)cc1)C1CC2CCC1C2 (stereo unspecified)	-9	-6%	-22	-14%	6	x
C[C@@H]1CN([C@H](C)CO)S(=O)(=O)c2ccc(Br)cc2O[C@H]1CN(C)C(=O)C1CCCCC1	4	26µM*	-74*	13µM*	11	3%
Cc1ccc2c(c1)nnn2C1CCN(CC(=O)Nc2ccc(F)cc2)CC1	-34	u	u	21µM*	u	x
CN1CCN(c2ccc(NC(=O)COc3ccccc3[N+](=O)[O-])cc2)CC1	-8	-2%	-15	u	4	x
CC1(C(=O)NS(=O)(=O)c2ccccc2C(F)(F)F)CCN1C(=O)CCc1ccccc1 (stereo unspecified)	1	9%	-7	7%	-54*	-2%
CC(=O)c1cc2c(cc1NS(=O)(=O)c1ccccc1F)OCO2	-3	-11%	-2	u	-2	-1%
Cc1cccc(-n2c(=O)c3c4c(sc3n3c(C)nnc23)CCCC4)c1	6	u	x	-19%	x	1%
N#CCCn1c(=O)c(-c2ccc(Cl)cc2)nc2cnc(Oc3cccc(Cl)c3)nc21	x	15%	x	-9%	x	x
COc1ccc(N(CC(=O)NCCOc2ccccc2)S(=O)(=O)c2ccc(C)cc2)cc1	-13	u	-12	21µM*	-22	x
CC(=O)c1ccc(Nc2cc(C)nc3nc(Cc4ccc(Cl)cc4)nn23)cc1	4	u	x	-17%	x	-11%
CC(C)C[C@H]1CNC(=S)N1C[C@H]1CCCN1C[C@H](CC(C)C)N1C[C@H](Cc2ccc(O)cc2)N(CC2CCCCC2)C1=S	5	10µM*	20	13µM*	-62*	-3%
Cc1ccc(C(=O)NCC(=O)NCC(=O)OCc2ccc(Cl)cc2)cc1	2	-14%	28	-8%	-98*	1%
C[C@@H]1CN([C@H](C)CO)C(=O)CCCn2cc(nn2)CO[C@H]1CN(C)C(=O)Cc1ccccc1	-8	-25%	-24	-14%	-13	-3%
CCCN(Cc1cccs1)C(=O)Nc1cc(C)cc(C)c1	-6	26µM*	x	u	x	-1%
CCn1c(=O)cc(SCC(=O)NCc2ccc(Cl)cc2)c2ccccc21	-19	10µM*	x	21µM*	x	-21%
COC(=O)COc1ccc(Oc2nc(NC(C)(C)C)nc(N(C)C)n2)nn1	12	1%	x	-28%	x	-1%
COc1cc2c(cc1OC)/C(=C/c1ccc(Cl)cc1)C(=O)OC2	3	u	12	u	-81*	-22%
CCN(CC)C1=N/C(=C\c2ccc(OC)cc2)C(=O)N1c1ccccc1	6	-13%	18	u	u	-8%
COc1ccc([C@H]2C[C@H](n3cc(-c4ccc(F)cc4)nn3)[C@@H](O)CN2CC2CCCCC2)cc1	2	u	-16	u	-10	-3%
COC(=O)COc1cccc2c(=O)n(CC(=O)NCCc3ccccc3)ccc12	1	-3%	-20	-1%	-7	u
O=C(NC(=S)Nc1ccccc1)C1CCCCC1	4	8%	-7	9%	-6	0%
Brc1ccc(-c2nc(N/N=C/c3cccnc3)c3ccccc3n2)cc1	6	12µM*	15	13µM*	23	-3%
COC(=O)C1=C(C(=O)OC)[C@]2([C@H]3CCCCN[C@@H](Cc4ccccc4)C(=O)N3Cc3ccccc3)C=C[C@H]1O2	-6	5.8µM*	-13	6.5µM*	-4	0%
O=C(CCC(=O)N1CCSc2ccccc21)Nc1ccc(Cl)cc1	-37	15µM*	x	21µM*	x	3%
SMILES	DRD3 agonist	TDP1 cell CPT	DRD3 antagonist	DT40 TDP1 no CPT	IL-1B inflam inh	ClpP mod
C[C@]12CC[C@H](O)CC1=C[C@H](O)C1C2CC[C@@]2(C)C1CC[C@@]2(O)C#Cc1ccc(CN)cc1 (stereo partly specified)	7	-25%	3	u	11	x
O=C(c1ccco1)N1CCc2[nH]nc(-c3ccc(Cl)cc3)c2C1	3	-37%	-15	-26%	-72*	-2%
CCOC(=O)/C=C/S(=O)(=O)c1ccc(NC(C)=O)cc1	-6	1.3µM*	-76*	2.1µM*	-95*	0%
CC(O)(c1cccc(F)c1)c1nc(-c2ccc3ccccc3c2)cs1 (stereo unspecified)	-24	13µM*	-28	23µM*	0	-11%
CCc1ccc(-c2cn3c(n2)sc2cc(C(=O)NCCc4ccc(OC)cc4OC)ccc23)cc1	2	23µM*	x	16µM*	x	u
CN(CC(=O)Nc1cccc(F)c1)C(=O)c1ccc2c(c1)CC(c1ccccc1)OC2=O (stereo unspecified)	5	8.2µM*	0	5.2µM*	-13	-9%
CC(C)(C)C(=O)NC(NC(=S)Nc1sc2c(c1C#N)CCCC2)C(Cl)(Cl)Cl (stereo unspecified)	9	26µM*	-55*	u	5	0%
CCNC(=O)Cn1cc(C#N)c2ccccc21	3	-5%	0	-13%	9	-2%
COc1cc(OC)c(OC)cc1CNc1sc2c(c1C(=O)Nc1ccccc1OC)CCC2	5	21µM*	x	21µM*	x	-3%
Cc1cc(C)c(S(=O)(=O)N2CCCc3ccccc32)c(C)c1	-7	u	-4	u	29	-4%
CCc1noc(-c2ccc(N3CCC(C)CC3)c([N+](=O)[O-])c2)n1	-11	18µM*	x	u	x	0%
N/C(=N\OC(=O)CC1CCCCC1)c1cccnc1	-1	-4%	-151*	0%	1	1%
CC1(Cc2cccc(C#N)c2)C(=O)Nc2c(Cl)cccc21 (stereo unspecified)	48*	-20%	-12	-26%	-5	-3%
Cc1ccc(S(=O)(=O)N2CCC(=O)N(C(COC(=O)Nc3ccccc3)Cc3ccccc3)CC2)cc1 (stereo unspecified)	-9	21µM*	10	u	0	0%
COc1ccc(OC)c(CNCc2c(C(=O)O)n(Cc3ccccc3)c3cc(OC)ccc23)c1	-2	u	x	u	x	-1%
CCOc1ncccc1C(=O)Nc1cccc(C(=O)Nc2cccc(S(=O)(=O)CCO)c2)c1	6	u	39	7.3µM*	u	-7%
